Assay results as given in the supplement of paper PMC9925115.
± gives the uncertainty stated by the source.

What follows are compounds tested on FLX1 (assay: cell viability z-score within plate (CellTiter-Glo), mean of 3 biological replicates; higher = higher viability relative to plate (less growth inhibition)). Settings: 2 µM; time (hr): 120.
Method: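 FLX1 fibrolamellar carcinoma cells (DNAJB1-PRKACA fusion), 600 cells/well in 384-well plates, treated with a Selleck kinase inhibitor library (L1200) at 2 uM for 5 days (120 hr); viability by CellTiter-Glo. A z-score was computed within each plate and averaged over three biological replicates.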
With Cn1cnc2c(F)c(Nc3ccc(Br)cc3Cl)c(C(=O)NOCCO)cc21 [Selumetinib (AZD6244)] the “cell viability z-score within plate” value was -0.403 ± 0.49. For COc1ncc(-c2ccc3nccc(-c4ccnnc4)c3c2)cc1NS(=O)(=O)c1ccc(F)cc1F, the “cell viability z-score within plate” value was 0.539 ± 0.32. For O=C(NC(NC(=S)Nc1ccc(F)c([N+](=O)[O-])c1)C(Cl)(Cl)Cl)C(c1ccccc1)c1ccccc1 (configuration not stated), the “cell viability z-score within plate” value was 0.309 ± 0.51. For COc1cc2nccc(Oc3ccc(NC(=O)C4(C(=O)Nc5ccc(F)cc5)CC4)cc3)c2cc1OC [Cabozantinib malate (XL184)], the “cell viability z-score within plate” value was 0.553 ± 0.015. COc1ccc(S(=O)(=O)N(CCO)c2ccccc2CN(C)C/C=C/c2ccc(Cl)cc2)cc1 [KN-93 Phosphate] was tested, and the “cell viability z-score within plate” value was 0.23 ± 0.54. In the case of Cc1cc(NC(=O)c2cccc(NC(=O)/C=C/CN(C)C)c2)ccc1Nc1nccc(-c2cccnc2)n1, the “cell viability z-score within plate” value is reported as 0.657 ± 0.22. Nc1nc(Nc2ccc(S(N)(=O)=O)cc2)nn1C(=O)c1c(F)cccc1F was tested, and the “cell viability z-score within plate” value was -2.24 ± 0.22.
